Measurements from PubChem BioAssay (NCATS).
Results filed as inconclusive are left out. Activity calls are given as the source filed them. Unless noted, calls come from the whole dose curve; as a rule, active = well fitted curve in the direction sought with a large enough effect; inconclusive = small, poorly fitted or top-dose-only effect, or another doubt; inactive = no such curve, though single readings can be large; an effect the other way counts as inactive or inconclusive.

Legend:
[1] = target: Glucocorticoid receptor (Homo sapiens) (UniProt P04150); assay: qHTS assay for small molecule agonists of glucocorticoid receptor signaling (AID 588532; active = well fitted curve in the direction sought with a large enough effect in the signal ratio, with a control signal flat; the % refers to the signal ratio;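 note: 100% = dexamethasone at 0.1 µM and 0% = DMSO only wells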); settings: HeLa MMTV-bla, beta-lactamase ratio, agonist, 18 h; stronger effect = higher value; percent of dexamethasone control, DMSO zero
Sequence of Glucocorticoid receptor (Homo sapiens) (P04150 whole entry, looked up): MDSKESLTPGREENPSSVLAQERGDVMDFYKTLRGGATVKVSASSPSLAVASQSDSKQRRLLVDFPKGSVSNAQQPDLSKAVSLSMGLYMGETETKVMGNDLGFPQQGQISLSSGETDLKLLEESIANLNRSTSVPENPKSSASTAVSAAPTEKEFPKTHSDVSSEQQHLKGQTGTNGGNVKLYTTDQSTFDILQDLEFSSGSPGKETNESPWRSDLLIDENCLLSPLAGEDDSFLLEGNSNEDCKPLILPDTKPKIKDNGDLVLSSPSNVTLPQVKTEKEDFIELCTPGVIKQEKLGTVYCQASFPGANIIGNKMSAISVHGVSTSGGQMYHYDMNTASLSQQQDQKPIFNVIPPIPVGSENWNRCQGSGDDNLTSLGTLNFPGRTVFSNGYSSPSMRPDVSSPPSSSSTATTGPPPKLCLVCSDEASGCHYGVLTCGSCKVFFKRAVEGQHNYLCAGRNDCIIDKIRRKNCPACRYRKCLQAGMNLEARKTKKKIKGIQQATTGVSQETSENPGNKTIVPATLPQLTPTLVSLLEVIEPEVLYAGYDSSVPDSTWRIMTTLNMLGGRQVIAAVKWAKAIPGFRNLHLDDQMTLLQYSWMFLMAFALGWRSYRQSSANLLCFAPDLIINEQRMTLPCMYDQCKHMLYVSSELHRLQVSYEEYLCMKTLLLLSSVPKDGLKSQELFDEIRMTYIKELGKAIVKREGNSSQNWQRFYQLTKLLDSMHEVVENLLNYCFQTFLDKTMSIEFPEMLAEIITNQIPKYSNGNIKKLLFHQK
Method in brief: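 MMTV-bla HeLa, beta-lactamase reporter; medium with 1% charcoal/dextran-stripped FBS; cpds up to 92 uM, 18 h, 37 C; CCF4 readout 460/530 nm; Hill fit → EC50, efficacy vs 0.1 uM dexamethasone = 100%.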

[2] = qHTS assay for small molecule antagonists of peroxisome proliferator-activated receptor delta signaling (AID 588535); settings: HEK293T PPARd-UAS-bla, beta-lactamase FRET ratio, 18 h; 460 nm channel;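 note: cells co-treated with a PPAR-delta agonist as stimulator during compound exposure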
Method in brief: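 Inhibition of PPAR-delta response element-driven beta-lactamase expression is measured in HEK293T cells exposed to a compound titration series for 18 hrs at 37 C. Half-maximal inhibition comes from Hill equation fitting.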

[3] = target: Peroxisome proliferator-activated receptor gamma (Homo sapiens) (UniProt P37231); assay: qHTS assay for small molecule agonists of peroxisome proliferator-activated receptor gamma signaling (AID 588536; active = well fitted curve in the direction sought with a large enough effect in the signal ratio, with a control signal flat, not every such curve was filed as active; the % refers to the signal ratio;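 note: 0% = DMSO basal wells and 100% = rosiglitazone at 2 µM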); settings: HEK293 PPARg-UAS-bla, beta-lactamase ratio, 16 h, percent of rosiglitazone response, DMSO as zero; series mostly up to 76.7 µM
Sequence of Peroxisome proliferator-activated receptor gamma (Homo sapiens) (P37231 whole entry, looked up): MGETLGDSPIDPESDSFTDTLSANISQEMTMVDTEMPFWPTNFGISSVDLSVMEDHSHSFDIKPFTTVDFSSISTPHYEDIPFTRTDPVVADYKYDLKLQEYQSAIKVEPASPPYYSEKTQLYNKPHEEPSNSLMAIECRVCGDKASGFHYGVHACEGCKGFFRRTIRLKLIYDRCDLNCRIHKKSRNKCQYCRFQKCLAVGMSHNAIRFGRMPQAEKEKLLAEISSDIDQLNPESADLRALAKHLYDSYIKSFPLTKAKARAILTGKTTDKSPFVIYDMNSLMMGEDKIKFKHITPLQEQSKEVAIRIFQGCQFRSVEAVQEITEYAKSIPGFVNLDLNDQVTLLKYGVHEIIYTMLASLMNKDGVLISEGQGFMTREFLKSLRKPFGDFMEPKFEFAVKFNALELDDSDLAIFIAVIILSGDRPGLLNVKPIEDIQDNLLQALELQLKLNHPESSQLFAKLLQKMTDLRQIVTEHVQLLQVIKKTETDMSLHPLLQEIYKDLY
Method in brief: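 Using GeneBLAzer HEK293 cells, response was quantified by CCF4 fluorescence and normalized between basal DMSO (0%) and rosiglitazone 2 uM (100%); curves yielded half-maximal stimulation concentration and efficacy.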

[4] = target: Peroxisome proliferator-activated receptor gamma (Homo sapiens) (UniProt P37231); assay: qHTS assay for small molecule antagonists of peroxisome proliferator-activated receptor gamma signaling (AID 588537; active = well fitted inhibition curve with a large enough effect in the signal ratio, with a control signal flat, not every such curve was filed as active; the % refers to the signal ratio;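 note: reporter cells co-stimulated with 50 nM rosiglitazone agonist during compound treatment; % of control where 0% means no effect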); settings: HEK293 PPARg-UAS-bla, beta-lactamase ratio, antagonist mode; series mostly up to 76.8 µM
Method in brief: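 Compounds are tested as concentration series for inhibition of rosiglitazone-driven (50 nM) reporter expression in GeneBLAzer PPAR-gamma-UAS-bla HEK293 cells. After 16 h at 37 C, CCF4 substrate is added for 2 h at room temperature and blue/green fluorescence is measured.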

[5] = target: Vitamin D3 receptor (Homo sapiens) (UniProt P11473); assay: qHTS assay for small molecule agonists of vitamin D receptor signaling (AID 588543; calls by dose curve;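 note: 0% = DMSO basal and 100% = reference agonist control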); settings: HEK293T VDR-UAS-bla, beta-lactamase ratio, 16 h; series mostly up to 76.8 µM
Sequence of Vitamin D3 receptor (Homo sapiens) (P11473 whole entry, looked up): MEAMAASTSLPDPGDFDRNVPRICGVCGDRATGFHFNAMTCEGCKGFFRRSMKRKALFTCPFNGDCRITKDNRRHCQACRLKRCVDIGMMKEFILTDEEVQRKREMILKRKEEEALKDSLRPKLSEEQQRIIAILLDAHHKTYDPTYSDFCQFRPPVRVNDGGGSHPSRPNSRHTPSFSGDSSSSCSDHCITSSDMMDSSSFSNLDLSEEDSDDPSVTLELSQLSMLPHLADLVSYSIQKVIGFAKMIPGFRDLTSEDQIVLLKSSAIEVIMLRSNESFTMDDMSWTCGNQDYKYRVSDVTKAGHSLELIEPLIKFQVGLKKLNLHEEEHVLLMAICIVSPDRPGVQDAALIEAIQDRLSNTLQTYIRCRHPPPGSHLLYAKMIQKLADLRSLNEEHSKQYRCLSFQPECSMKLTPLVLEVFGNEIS
Method in brief: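 Agonist-mode beta-lactamase reporter: HEK293T VDR-UAS-bla cells in charcoal-stripped 2% FBS, compound series 16 h 37 C, CCF4 2 h RT. EC50 from Hill fit, scaled against DMSO and 50 nM calcitriol control.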

[6] = target: Thyroid hormone receptor beta (Homo sapiens) (UniProt P10828); assay: qHTS assay for small molecule agonists of thyroid hormone receptor beta signaling (AID 588545; calls by dose curve;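 note: 0% = DMSO only and 100% = 10 nM T3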); settings: TR-UAS-bla GripTite HEK 293, beta-lactamase ratio, agonist mode, 18 h; series mostly up to 76.7 µM
Sequence of Thyroid hormone receptor beta (Homo sapiens) (P10828 whole entry, looked up): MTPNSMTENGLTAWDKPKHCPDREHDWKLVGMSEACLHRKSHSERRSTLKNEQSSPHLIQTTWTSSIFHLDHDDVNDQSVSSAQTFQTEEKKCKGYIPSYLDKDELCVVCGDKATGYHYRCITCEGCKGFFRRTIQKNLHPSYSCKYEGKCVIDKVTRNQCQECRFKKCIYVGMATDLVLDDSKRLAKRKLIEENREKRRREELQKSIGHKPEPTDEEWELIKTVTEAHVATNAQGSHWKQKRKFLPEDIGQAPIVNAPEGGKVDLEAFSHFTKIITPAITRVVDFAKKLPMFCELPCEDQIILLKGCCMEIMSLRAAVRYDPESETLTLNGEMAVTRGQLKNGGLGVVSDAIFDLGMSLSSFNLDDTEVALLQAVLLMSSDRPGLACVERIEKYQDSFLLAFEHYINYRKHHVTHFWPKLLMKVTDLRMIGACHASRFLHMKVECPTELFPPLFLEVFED
Method in brief: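 TR-UAS-bla GripTite HEK 293 cells (2500/well, medium with 2% charcoal/dextran FBS) were treated in agonist mode for 18 h at 37 C, titrated. Beta-lactamase was read by CCF4 ratio after 2 h; normalized to 10 nM T3 (100%) and DMSO, Hill-fitted for EC50 and efficacy.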

[7] = qHTS assay for small molecule antagonists of retinoid X receptor alpha signaling (AID 588546; active = well fitted inhibition curve with a large enough effect in the signal ratio, with a control signal flat, not every such curve was filed as active; the % refers to the signal ratio;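 note: cells stimulated with 9-cis-retinoic acid as agonist; % is set by controls: 0 for no effect and ±100 for the full control effect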); settings: HEK293T RXRa-UAS-bla, beta-lactamase ratio, antagonist mode; measured here: W530 green channel, cytotoxicity proxy
Method in brief: (§1)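 Beta-lactamase reporter inhibition, read as CCF4 fluorescence ratio (ex 405, em 460/530 nm) after 2 h at RT. HEK293T UAS-bla cells, 2500/well, were stimulated with 9-cis-RA at 500 or 100 nM final alongside test compound for 18 h at 37 C.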

[8] = target: Retinoic acid receptor RXR-alpha (Homo sapiens) (UniProt P19793); assay: as above; settings: HEK293T RXRa-UAS-bla, beta-lactamase ratio, antagonist mode
Sequence of Retinoic acid receptor RXR-alpha (Homo sapiens) (P19793 whole entry, looked up): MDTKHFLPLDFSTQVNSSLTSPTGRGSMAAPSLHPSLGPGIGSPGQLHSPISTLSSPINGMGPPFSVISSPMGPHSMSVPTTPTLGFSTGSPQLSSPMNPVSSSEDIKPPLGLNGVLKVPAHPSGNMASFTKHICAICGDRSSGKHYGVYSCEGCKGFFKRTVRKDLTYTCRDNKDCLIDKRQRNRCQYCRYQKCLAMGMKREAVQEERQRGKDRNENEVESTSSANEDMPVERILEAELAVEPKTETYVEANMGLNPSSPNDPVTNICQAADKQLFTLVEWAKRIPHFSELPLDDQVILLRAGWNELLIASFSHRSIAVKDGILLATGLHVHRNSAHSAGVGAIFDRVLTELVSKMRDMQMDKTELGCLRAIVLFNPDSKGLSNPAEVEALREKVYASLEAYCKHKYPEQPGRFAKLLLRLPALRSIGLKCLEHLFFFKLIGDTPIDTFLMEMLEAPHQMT
Method in brief: as §1

[9] = qHTS assay for small molecule activators of the p53 signaling pathway (AID 651743; active = well fitted activation curve with a large enough effect in the signal ratio, not every such curve was filed as active; the % refers to the signal ratio; note: % of control where 0% means no effect); settings: HCT-116 p53RE-bla, beta-lactamase FRET ratio, 16 h; activation: stronger effect = higher value
Method in brief: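 Agonist-mode quantitative HTS in HCT-116 cells carrying a p53-response-element beta-lactamase reporter; 16 h compound treatment at 37 C, then FRET substrate loading for 2 h at room temperature and fluorescence read.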

[10] = qHTS assay for environmental chemicals that activate the Aryl hydrocarbon Receptor (AhR) signaling pathway (AID 651777); settings: 1A2-DRE human hepatoma cells, luciferase, 24 h; activation: stronger effect = higher value; note: % of control where 0% means no effect; nearly all actives have a fitted effect of over 15% in size
Method in brief: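 Measured luciferase activity, read 30 min after One-Glo addition at room temperature, from human hepatoma cells bearing a dioxin response element–CYP1A2 promoter reporter and exposed to compound for 24 hr at 37 C.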

[11] = target: Peroxisome proliferator-activated receptor alpha (Homo sapiens) (UniProt Q07869); assay: qHTS assay for small molecule agonists of the peroxisome proliferator-activated receptor alpha (PPARalpha) signaling pathway (AID 651778); settings: PathHunter PPARalpha complementation, chemiluminescence, 6 h; max response: stronger effect = higher value; note: potency is the fitted concentration of half-maximal effect; for max response: % of control where 0% means no effect
Sequence of Peroxisome proliferator-activated receptor alpha (Homo sapiens) (Q07869 whole entry, looked up): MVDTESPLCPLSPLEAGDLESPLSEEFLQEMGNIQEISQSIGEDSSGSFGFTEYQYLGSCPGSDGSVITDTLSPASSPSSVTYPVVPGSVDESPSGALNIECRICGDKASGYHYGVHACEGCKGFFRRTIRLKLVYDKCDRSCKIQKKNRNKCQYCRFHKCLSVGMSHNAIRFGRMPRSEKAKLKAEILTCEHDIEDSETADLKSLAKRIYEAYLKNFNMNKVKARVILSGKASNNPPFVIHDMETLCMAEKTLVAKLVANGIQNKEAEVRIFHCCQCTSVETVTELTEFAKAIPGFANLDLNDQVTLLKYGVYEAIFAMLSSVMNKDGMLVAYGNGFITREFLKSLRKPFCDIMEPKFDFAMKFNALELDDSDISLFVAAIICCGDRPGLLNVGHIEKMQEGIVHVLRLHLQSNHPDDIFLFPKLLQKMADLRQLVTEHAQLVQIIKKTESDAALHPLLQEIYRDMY
Method in brief: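 Cells plated at 2,000/well and held overnight at 37 C, 5% CO2, then compound added by pin tool for 6 hr; after PathHunter detection reagent and 60 min at room temperature, chemiluminescence from enzyme complementation was read.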

[12] = qHTS assay for small molecule agonists of the antioxidant response element (ARE) signaling pathway measured by Nrf2-dependant transcriptional activity (AID 720636; active = well fitted curve in the direction sought with a large enough effect in the repeat runs; an effect the other way counts as inactive or inconclusive; note: potency is the fitted concentration of half-maximal effect;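 for activation: HepG2 cells with an ARE-driven luciferase reporter; % of control where 0% means no effect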); settings: ARE-luc HepG2, Nrf2 luciferase reporter, 16 h; series mostly up to 92.4 µM
Method in brief: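 In HepG2 cells engineered with an Nrf2-responsive luciferase gene, ARE induction was quantified as luminescence after 16 hr compound treatment at 37 C.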

[13] = qHTS assay for small molecule agonists of the antioxidant response element (ARE) signaling pathway measured by Nrf2-dependant transcriptional activity - cell viability counter screen (AID 720653; active = well fitted curve in the direction sought with a large enough effect in the repeat runs; an effect the other way counts as inactive or inconclusive; note: % is set by controls: 0 for no effect and ±100 for the full control effect); settings: ARE-bla HepG2 viability, CellTiter-Glo ATP luminescence, 16 h; max response: stronger effect = lower value
Method in brief: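 ARE-bla HepG2 cells (2,000/well) rested 5 hrs at 37C/5% CO2, then exposed to compounds in DMSO for 16 hrs. Viability was read in the same wells as intracellular ATP by luminescence, 30 min at room temperature after reagent addition.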

[14] = qHTS assay for cell viability of HEK293 cells (AID 743288); settings: ATP luminescence (CellTiter-Glo), 18 h; max response: stronger effect = lower value; note: % is set by controls: 0 for no effect and ±100 for the full control effect; nearly all actives have a fitted effect of over 50% in size
Method in brief: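 Readout is luciferase-coupled ATP content (CellTiter-Glo luminescence, 30 min room temperature) as a measure of metabolically competent cells. Parental HEK293 cells were plated 5 h or more before compound addition, then treated 18 h at 37 C.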

[15] = qHTS assay for cell viability of the p53RE-bla HCT-116 cell line (AID 743292); settings: p53RE-bla HCT-116 viability, ATP luminescence, 16 h; series mostly up to 95 µM; note: % is set by controls: 0 for no effect and ±100 for the full control effect; nearly all actives have a fitted effect of over 55% in size
Method in brief: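 Intracellular ATP of p53RE-bla HCT-116 cells measured by luciferase luminescence following 16 h compound incubation at 37 C; DMSO-only wells served as vehicle controls.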

[16] = target: Nuclear receptor subfamily 1 group I member 2 (Rattus norvegicus) (UniProt Q9R1A7); assay: qHTS assay for small molecule activators of the rat pregnane X receptor (rPXR) signaling pathway (AID 651751; call rule not given here; note: 0% is about no effect); settings: rPXR reporter cells, luciferase (One-Glo), 24 h
Sequence of Nuclear receptor subfamily 1 group I member 2 (Rattus norvegicus) (Q9R1A7 whole entry, looked up): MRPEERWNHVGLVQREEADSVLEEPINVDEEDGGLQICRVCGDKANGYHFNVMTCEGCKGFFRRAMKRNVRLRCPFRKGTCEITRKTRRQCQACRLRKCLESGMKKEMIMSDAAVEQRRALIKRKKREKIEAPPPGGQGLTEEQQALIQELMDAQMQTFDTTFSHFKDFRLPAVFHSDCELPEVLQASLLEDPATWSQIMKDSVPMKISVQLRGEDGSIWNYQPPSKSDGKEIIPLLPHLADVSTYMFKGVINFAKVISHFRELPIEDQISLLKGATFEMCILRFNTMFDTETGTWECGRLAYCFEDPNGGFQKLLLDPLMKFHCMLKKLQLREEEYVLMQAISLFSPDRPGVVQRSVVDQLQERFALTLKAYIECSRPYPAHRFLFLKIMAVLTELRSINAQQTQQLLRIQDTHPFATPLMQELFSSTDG

[17] = qHTS assay for small molecule agonists of retinoid X receptor alpha signaling (AID 588544; calls by dose curve;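 for activation: 0% = DMSO basal wells and 100% = reference agonist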); settings: HEK293T RXRa-UAS-bla, beta-lactamase reporter, 18 h; 530 nm emission
[18] = target: Retinoic acid receptor RXR-alpha (Homo sapiens) (UniProt P19793); assay: as above; settings: HEK293T RXRa-UAS-bla, beta-lactamase reporter, 18 h; series mostly up to 76.7 µM
[19] = qHTS assay for small molecule activators of the human pregnane X receptor (PXR) signaling pathway (AID 720659; call rule not given here; note: 0% is about no effect); settings: DPX-2 HepG2 CYP3A4-luciferase, 24 h; series mostly up to 92.3 µM
[20] = target: Vitamin D3 receptor (Homo sapiens) (UniProt P11473); assay: qHTS assay for small molecule antagonists of vitamin D receptor signaling (AID 588541; calls by dose curve;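 note: receptor activated by calcitriol during compound treatment; % is set by controls: 0 for no effect and ±100 for the full control effect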); settings: HEK293T VDR-UAS-bla, beta-lactamase ratio, antagonist mode; series mostly up to 76.7 µM
Method in brief: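 VDR-UAS-bla HEK293T cells (2000/well, 2% charcoal-stripped FBS) were treated with titrated compounds plus 1-alpha,25-dihydroxyvitamin D3 (50 nM or 3 nM final) for 16 h at 37 C. CCF4 beta-lactamase fluorescence was read; Hill fits gave IC50.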

CCOc1ccc(NC(=O)OC(C)C)cc1OCC
-3.73%: max response [7]
-29.8%: max response [2]
inactive: activation [1] -6.81% | outcome [3] | Potency [4] | outcome [5] | Potency [6] | max response [8] -21.6% | activation [9] -0.775% | activation [10] 2.6% | max response [11] 2.76% | Potency [12] | max response [13] -3.59% | max response [14] -5.68% | Potency [15] | max response [16] 10.3%

CCCCCCOCCOCCO
-13.6%: max response [7]
inactive: activation [1] -12.5% | outcome [3] | Potency [4] | Potency [18] | Potency [6] | activation [10] -0.48% | max response [11] 0.465% | Potency [12] | max response [13] -7.8% | max response [14] -5.42% | Potency [15] | max response [16] -1.74% | outcome [19]
-32.9%: max response [2]
-8.61%: max response [17]

COC(=O)CCSCCC(=O)OC
13.2%: max response [2]
-8.85%: max response [7]
inactive: activation [1] 8.88% | Potency [6] | max response [8] -2.91% | max response [11] -1.49% | Potency [12] | max response [13] 1.34% | max response [14] -5.77% | Potency [15] | max response [16] 0.101% | outcome [19]

C=C(C)C(=O)OCC(CC)(COC(=O)C(=C)C)COC(=O)C(=C)C
9.24%: max response [2]
inactive: activation [1] 3.82% | outcome [3] | Potency [4] | Potency [18] | Potency [6] | max response [8] 13.1% | activation [10] -0.628% | max response [11] -3.37% | Potency [12] | max response [13] -12% | max response [14] -15.9% | Potency [15] | max response [16] -1.04% | outcome [19]
-12.4%: max response [17]
-6.08%: max response [7]

C[Si](C)(Cl)[Si](C)(C)Cl
inactive: outcome [3] | Potency [4] | Potency [20] | outcome [5] | Potency [18] | Potency [6] | max response [8] -15.7% | activation [9] -0.0629% | activation [10] -0.723% | max response [11] 1.76% | Potency [12] | max response [13] -9.32% | max response [14] -5.72% | Potency [15] | max response [16] -0.179% | outcome [19]
-27.8%: max response [7]
-0.475%: max response [17]
-22.7%: max response [2]

O=C1NC(=O)C(Cc2ccc(OCCN3COc4ccccc4C3=O)cc2)S1 (stereo not drawn)
33.2%: max response [7]
inactive: activation [1] 5.15% | Potency [6] | max response [8] -11.1% | activation [9] 0.726% | activation [10] 13.4% | max response [13] -6.38% | max response [14] -10.2% | Potency [15] | max response [16] 1.08%
active: Potency [11] 17.8 µM

Cc1ccc(N)c(S(=O)(=O)O)c1
-0.582%: max response [17]
11.7%: max response [2]
inactive: activation [1] -5.18% | outcome [3] | Potency [4] | Potency [20] | outcome [5] | Potency [18] | Potency [6] | max response [8] -14.4% | activation [10] 8.24% | max response [11] -5.19% | max response [13] -14.4% | max response [14] -6.79% | Potency [15] | max response [16] 3.5% | outcome [19]
1.46%: max response [7]

CCCCC(CC)COC(=O)c1ccc(C(=O)OCC(CC)CCCC)cc1 (stereo not drawn)
-7.23%: max response [7]
-1.09%: max response [2]
inactive: outcome [3] | Potency [4] | Potency [18] | Potency [6] | max response [8] 5.51% | activation [9] 0.101% | activation [10] -2.7% | Potency [12] | max response [13] -17% | max response [14] -13.5% | Potency [15] | max response [16] -0.0794% | outcome [19]
-8.11%: max response [17]

CCCCCCCCCCCCCCCO
inactive: outcome [3] | Potency [4] | Potency [20] | outcome [5] | Potency [18] | Potency [6] | activation [9] -0.317% | activation [10] 2.17% | max response [11] 0.401% | Potency [12] | max response [13] -7.38% | max response [14] -19.2% | Potency [15] | max response [16] 3.48% | outcome [19]
-44.9%: max response [2]
-7.63%: max response [17]
-3.46%: max response [7]

Nc1cc(Cl)c(O)c(Cl)c1
inactive: activation [1] 16.9% | Potency [4] | outcome [5] | Potency [6] | activation [9] -2.82% | activation [10] 0.138% | max response [11] -5.8% | max response [13] -17.9% | max response [14] -19.5% | Potency [15] | max response [16] 0.356% | outcome [19]
active: Potency [12] 68.6 µM

CCOC(=O)[C@H](C)Oc1ccc(Oc2nc3ccc(Cl)cc3o2)cc1
24.7%: max response [2]
inactive: activation [1] 0.281% | Potency [4] | Potency [20] | outcome [5] | activation [9] -9.98% | activation [10] 13.7% | max response [11] -1.02% | max response [13] 0.626% | max response [14] -6.11% | Potency [15] | max response [16] -0.698% | outcome [19]

c1ccc2c(c1)ccc1c3ccccc3ccc21
1.74%: max response [2]
-22.1%: max response [7]
-11.3%: max response [17]
inactive: outcome [3] | Potency [4] | Potency [20] | outcome [5] | Potency [18] | Potency [6] | max response [8] -7.12% | max response [11] -3.59% | max response [13] -24.7% | max response [14] -7.41% | Potency [15]
